Bioassay records deposited in PubChem BioAssay by The Scripps Research Institute Molecular Screening Center.
Compounds with a hit are over-represented: about 4.1% of the library has one in this group of screens.
DAX1 inh-1: NR0B1 (DAX1) inhibition; P51843; HEK293 Gal4-DAX1 luciferase reporter, luminescence; inhibition, % at 6.75 µM; hit rate 0.99% among 340,000; AID 504766;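 active = inhibition above the mean over all tested compounds plus 3 SD, cut at about 4.2% in these data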;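 also: 0% = DAX1-transfected cells with DMSO and 100% = empty-vector control cells with DMSO; inhibition shows as a rise in luminescence from relieved DAX1 repression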
Target sequence (P51843 207-470 limits assumed): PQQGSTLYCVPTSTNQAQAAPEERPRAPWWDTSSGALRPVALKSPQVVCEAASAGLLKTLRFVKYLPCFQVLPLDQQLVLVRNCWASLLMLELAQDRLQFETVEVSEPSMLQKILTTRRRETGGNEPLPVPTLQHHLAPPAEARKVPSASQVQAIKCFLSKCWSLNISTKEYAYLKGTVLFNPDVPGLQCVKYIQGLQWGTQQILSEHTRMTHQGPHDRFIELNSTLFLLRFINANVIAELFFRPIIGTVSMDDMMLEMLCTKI
DAX1 inh-2: inhibitors of DAX1 repression of SF-1 activated StAR promoter | HEK293T StAR-luciferase reporter, SF-1/DAX-1 repression relief | inhibition, % at 6.8 µM | hit rate 1.1% among 370,000;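 active = inhibition above the mean over all tested compounds plus 3 SD, cut at about 3.6% in these data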;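 also: 0% = DAX-1 cells with DMSO and 100% = cells lacking DAX-1 with DMSO; higher inhibition means more luminescence from relief of DAX-1 repression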
hgDAF12 agonist: agonists of H. glycines DAF-12 nuclear receptor; HEK293 GAL4-hgDAF12 UAS-luciferase reporter, agonist luminescence; normalized to butyrate control; activation, % at 6.8 µM; hit rate 1.8% among 370,000;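 active = activation above a cutoff set at the mean of all screened compounds plus 3 SD, cut at about 10% in these data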;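 also: 0% = DMSO wells and 100% = sodium butyrate wells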
hcDAF12 agonist: activates DAF-12 receptor from parasite H. contortus; HEK293 hcDAF-12 lit1-tk-luc reporter, luminescence; 0% DMSO, 100% Δ7-dafachronic acid; activation, % at 6.8 µM; hit rate 1.4% among 370,000; AID 652067;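 active = activation above the mean of all tested compounds plus 3 SD, cut at about 5.5% in these data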;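 also: 100% = response to 3 µM Δ7-dafachronic acid high control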
ssDAF-12 act: activates DAF-12 receptor from parasite S. stercoralis; AID 652126; HEK293 ssDAF-12/GRIP1 lit1-tk-luc reporter, luminescence; % of 3 µM dafachronic acid response; activation, % at 6.8 µM; hit rate 1% among 370,000;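 active = activation above the mean over all tested compounds plus 3 SD, cut at about 0.9% in these data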;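 also: 0% = DMSO-only wells and 100% = 3 µM delta7-dafachronic acid wells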
DAX1 conf: confirmation of human DAX1 (NR0B1) inhibitors | AID 652134 | inhibition, % at 6.8 µM | hit rate 87% among 2,400 | shares compounds with DAX1 inh-2 | HEK293T StAR-promoter luciferase reporter, SF-1/DAX-1 repression;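 active = inhibition above the average of every tested compound plus 3 SD, cut at about 3.8% in these data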;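 also: 0% = DAX-1 cells with DMSO and 100% = no DAX-1 control cells with DMSO; active compounds raise luminescence by relieving repression of the StAR reporter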
Target sequence (P51843 whole entry, looked up): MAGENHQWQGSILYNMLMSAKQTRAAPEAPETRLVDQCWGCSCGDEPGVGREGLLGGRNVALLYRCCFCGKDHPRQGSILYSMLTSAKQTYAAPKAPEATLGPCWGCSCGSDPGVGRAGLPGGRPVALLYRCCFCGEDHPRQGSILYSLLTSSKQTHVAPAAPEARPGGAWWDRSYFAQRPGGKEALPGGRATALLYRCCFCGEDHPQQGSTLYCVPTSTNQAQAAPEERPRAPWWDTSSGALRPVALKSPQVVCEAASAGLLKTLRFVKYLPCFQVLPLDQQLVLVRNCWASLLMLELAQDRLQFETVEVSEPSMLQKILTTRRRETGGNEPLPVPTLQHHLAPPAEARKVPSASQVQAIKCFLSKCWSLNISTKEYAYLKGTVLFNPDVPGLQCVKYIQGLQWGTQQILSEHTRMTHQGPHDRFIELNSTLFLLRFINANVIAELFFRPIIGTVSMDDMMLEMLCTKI
SF1 AF2mut Luc: nonselective inhibitor or artifact in SF-1 mutant DAX1 counter-screen; shares compounds with DAX1 inh-2; HEK293 StAR-luciferase, SF-1 AF2 mutant, luminescence; inhibition, % at 6.8 µM; hit rate 78% among 2,400; AID 652136;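 active = inhibition above the mean of all tested compounds plus 3 SD, cut at about 3% in these data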;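 also: 0% = DAX-1 transfected cells with DMSO and 100% = cells without DAX-1 with DMSO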
LXR ag: counter-screen for hcDAF-12 agonists: agonists of human LXR-beta. shares compounds with hcDAF12 agonist. HEK293 Gal4-LXR tk-luc reporter, luminescence, 24 h; normalized: DMSO 0%, positive control 100%. activation, % at 6.8 µM. 3,400 tested, under 10 active;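 active = mean percent activation of the reporter above a cutoff set as the average over tested compounds plus their standard deviation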
hcDAF12 conf: hcDAF-12 agonism, confirmation assay; HEK293 hcDAF-12 lit1-tk-luc reporter, luminescence; % of Δ7-dafachronic acid response; hit rate 61% among 3,400; AID 743032; activation, % at 6.8 µM; shares compounds with hcDAF12 agonist;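 active = mean activation across triplicate tests above the threshold derived from the earlier primary screen, cut at about 5.5% in these data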;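 also: 0% = DMSO only wells and 100% = 3 µM Δ7-dafachronic acid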
hgDAF12 conf: confirmation of H. glycines DAF-12 agonists. shares compounds with hgDAF12 agonist. HEK293 GAL4-hgDAF12 luciferase reporter, agonist mode; percent of butyrate response. activation, % at 6.8 µM. hit rate 80% among 3,300;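 active = mean activation over triplicate wells above the hit cutoff derived from the earlier primary screen, cut at about 11% in these data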;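 also: 0% = DMSO low control and 100% = 2 mM sodium butyrate high control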
LXRb DAF12 ctr: activates human LXR-beta, counter-screen for DAF-12 agonists; HEK293 Gal4-LXR luciferase reporter, 24 h; 3,300 tested, under 10 active; activation, % at 6.8 µM; shares compounds with hgDAF12 agonist;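 active = mean activation of the triplicate above a set limit carried over from the primary screen, none filed active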
* = called active by the depositor; nt = not tested or not shown.

SMILES	DAX1 inh-1	DAX1 inh-2	hgDAF12 agonist	hcDAF12 agonist	ssDAF-12 act	DAX1 conf	SF1 AF2mut Luc	hgDAF12 conf	LXRb DAF12 ctr	others
CC(C)(C)c1cc(NC(=O)c2ccco2)no1	1	13*	14*	14*	1.0*	12*	7.0*	15*	1	LXR ag=1;hcDAF12 conf=6.2*
COCCCNc1ccn2nc(-c3ccc(Cl)cc3)cc2n1	nt	7.3*	14*	8.0*	0	10*	7.3*	21*	1	LXR ag=1;hcDAF12 conf=6.5*
c1cncc(-c2nc3cc4ccccc4cc3[nH]2)c1	4.6*	7.8*	21*	9.5*	1.5*	11*	5.3*	21*	1	LXR ag=2;hcDAF12 conf=9.6*
COc1ccccc1C(=O)O/N=C(\N)c1ccc(Cl)cc1	2	5.0*	18*	9.2*	1.4*	1	3	14*	1	LXR ag=1;hcDAF12 conf=6.3*
COc1ccc2cc(C[C@@H]3CC[C@@H](CO)O3)ccc2c1	2	5.0*	15*	4	0	8.1*	5.4*	12*	1
CC(=O)Nc1ccc2c(c1)nc1n2CCSC1	0	0	0	-2	-2	nt	nt	nt	nt
Cc1cc(C)n2c(Nc3ccc4c(c3)OCCO4)c(-c3ccc(C)o3)nc2n1	0	5.7*	13*	6.9*	0	-1	-1	9	1	LXR ag=0;hcDAF12 conf=1
COc1ccc(S(=O)(=O)Nc2ccncc2)c(C)c1C	0	1	-2	-1	-1	nt	nt	nt	nt
COc1ccc2nc(Nc3ccccc3OC)sc2c1	0	6.4*	20*	11*	1.6*	17*	10*	22*	1	LXR ag=2;hcDAF12 conf=8.7*
O=C(Nc1ccc2c(c1)OCCO2)c1cnc2ccccn2c1=O	2	3	10	1	0	nt	nt	nt	nt
c1ccc2sc(NN=C3CCCCCC3)nc2c1	1	5.2*	13*	12*	1	5.4*	1	6	1	LXR ag=2;hcDAF12 conf=11*
CCOc1ccc(CNC(=O)c2cccc(NC(=O)C3=C(C)OCCS3)c2)cc1	-2	0	-1	-4	-1	nt	nt	nt	nt
CC/C(=N\NC(=O)c1ccoc1C)c1ccc(C)o1	1	7.1*	23*	9.2*	2.1*	2	3	9	0	LXR ag=0;hcDAF12 conf=2
COc1ccc2c(c1OC)C(=O)N(c1cccc(C(F)(F)F)c1)C2	2	5.1*	19*	5.7*	0	13*	4.4*	15*	0
Cc1c(/C=N/NC(=O)c2ccc3c(c2)OCO3)cnn1C	1	0	4	0	0	nt	nt	nt	nt
O=C1CC(/C=C/c2ccccc2)=Nc2ccccc2N1	1	1	3	-1	-1	nt	nt	nt	nt
Cc1ccc(-n2c(=O)c3ccc(C(=O)NCc4ccco4)cc3n(Cc3ccccc3C#N)c2=O)cc1	0	0	2	-1	0	nt	nt	nt	nt
O=C(NNCc1ccccc1)c1ccccc1	3	6.1*	16*	3	1	13*	5.8*	12*	1
Cc1cccc(Cl)c1NC(=O)N(C)c1ccccc1	nt	-1	-1	1	0	nt	nt	nt	nt
O=C(NC(=S)Nc1ccc2c(c1)OCCO2)c1ccccc1	1	4.7*	14*	4	0	16*	8.7*	21*	1
O=C(NC(=S)Nc1ccc2c(c1)OCCO2)c1ccccc1F	2	7.6*	19*	5	1	12*	7.0*	18*	1
Cc1ccc(OCC(=O)N2CCc3ccccc32)cc1	3	5.1*	22*	11*	1.6*	15*	9.1*	13*	1	LXR ag=1;hcDAF12 conf=5.7*
COc1ccc2nc(C(c3ccc(C)cc3)n3c(-c4ccccc4Br)nc4ccccc43)[nH]c2c1 (stereo unspecified)	nt	5.8*	14*	3	1	8.5*	5.5*	17*	1
Cc1ccc(/C(N)=N/OC(=O)c2ccc3c(c2)OCO3)cc1	1	2	8	2	-1	nt	nt	nt	nt
COc1ccc(-c2coc3cc(OC)cc(OC)c3c2=O)cc1	0	3	4	1	-1	nt	nt	nt	nt
SMILES	DAX1 inh-1	DAX1 inh-2	hgDAF12 agonist	hcDAF12 agonist	ssDAF-12 act	DAX1 conf	SF1 AF2mut Luc	hgDAF12 conf	LXRb DAF12 ctr	others
CCOC(=O)[C@]12CCCC=C1N(Cc1ccc(OC)cc1)C(=O)[C@@H]2CC(=O)N1CCCCC1	nt	-1	-2	-1	-1	nt	nt	nt	nt
CCN(CC)c1ccc(NC(=O)Nc2ccc(C(C)=O)cc2)cc1	-2	-1	2	1	-1	nt	nt	nt	nt
O=C(c1ccccc1)c1ccc(N2CCOCC2)cc1	1	6.6*	15*	4	0	7.1*	4.6*	16*	1
COc1ccc(-c2cc(-c3ccccc3)n[nH]2)c(O)c1	2	5.5*	16*	4	0	6.3*	5.5*	16*	1
C(=N\Nc1nc2ccccc2s1)/c1ccco1	-1	6.7*	15*	17*	2.6*	18*	8.2*	21*	1	LXR ag=2;hcDAF12 conf=12*
COc1ccccc1CNC(=O)C[C@H]1CC[C@H]2[C@@H](COc3ccc(NC(=O)Nc4ccccc4)cc3C(=O)N2C)O1	nt	1	-1	-1	-1	nt	nt	nt	nt
CCOC(=O)c1cc(NC(=O)c2ccc(C)cc2)c(=O)oc1C(F)(F)F	-1	0	6	0	0	nt	nt	nt	nt
C(=N\Nc1ccccn1)/c1ccc2c(c1)OCCO2	1	5.6*	27*	6.0*	1	15*	9.4*	22*	1
Cn1c(=O)c2c(c3ccccc31)OC(C)(C)C=C2	nt	0	0	-3	-1	nt	nt	nt	nt
O=C(N[C@H](C(=O)N1CCC[C@H]1C(=O)NCc1ccccc1)c1ccccc1)c1ccc(Cl)c(Cl)c1	nt	0	3	0	-1	nt	nt	nt	nt
CC1CCN(S(=O)(=O)c2ccc(C(=O)Nc3ncccc3O)cc2)CC1	3	6.3*	16*	0	0	8.4*	4.3*	15*	0
